Source: PubChem BioAssay
A selection: hits, their analogues and other compounds. The true share with any hit is near 9.2%.
NPC1 prom act: activators of NPC1 promoter. AID 485313. Huh7 NPC1 promoter luciferase reporter, 24 h. 2.4% of 320,000 active. Potency, µM (titrated, usually from 9.22 µM), usual class: activators; also: nearly all actives have a fitted effect of over 60% in size
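Luciferase expression driven by the NPC1 promoter was measured in stably transfected Huh7 cells after a 24 h compound incubation, using a luciferase reagent and a luminescence read.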
SMN2 splice up: enhancers of SMN2 splice variant expression | HEK293 SMN2-luciferase splicing reporter, luminescence, 30-36 h | Potency, µM (titrated, usually from 46.1 µM), hits mostly activators | 2.8% of 210,000 active; also: nearly all actives have a fitted effect of over 55% in size
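HEK293 cells carry an SMN2 minigene-luciferase reporter in which exon 7 inclusion puts luciferase in frame. Cells were seeded at 2000 cells/well, attached for 10-12 hours, then exposed to compounds for 30-36 hours at 37C before ONE-Glo luminescence.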
Rab9 promoter act: activates the Rab9 promoter; Huh7 Rab9 promoter-luciferase reporter, luminescence, 24 h; Potency, µM (top dose mostly 9.22 µM), hits mostly activators; AID 485297; 2.8% of 320,000 active; also: nearly all actives have a fitted effect of over 60% in size
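Rab9 promoter-driven luciferase in stably transfected Huh7 cells; 1500 cells/well rested 2 h, exposed to compound in DMSO for 24 h at 37 °C, 5% CO2. Luminescence read 10 min after adding luciferase reagent at ambient temperature.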
ELG1 repair inh: ELG1-dependent DNA repair inhibition; AID 504467; 2.3% of 330,000 active; Potency, µM (series often up to 46.1 µM), actives largely listed as inhibitors; HEK293T ELG1-luciferase reporter, luminescence, 16 h; DNA damage induced by 5-fluorouridine; also: nearly all actives have a fitted effect of over 55% in size
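5-Fluorouridine DNA damage + compound/DMSO, 2,000 cells/well, 16 h, 37 °C/5% CO2. ONE-Glo, 30 min RT, luminescence. Readout = decrease in reporter signal.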
FLuc modulator: firefly luciferase modulation, counter-screen for miR-21 project; P08659; Potency, µM (highest dose often 57.5 µM), usual class: inhibitors; purified FLuc, Km substrates, luminescence inhibition; AID 588342; 6.9% of 360,000 active; also: nearly all actives have a fitted effect of over 55% in size
Target sequence (P08659 whole entry, looked up): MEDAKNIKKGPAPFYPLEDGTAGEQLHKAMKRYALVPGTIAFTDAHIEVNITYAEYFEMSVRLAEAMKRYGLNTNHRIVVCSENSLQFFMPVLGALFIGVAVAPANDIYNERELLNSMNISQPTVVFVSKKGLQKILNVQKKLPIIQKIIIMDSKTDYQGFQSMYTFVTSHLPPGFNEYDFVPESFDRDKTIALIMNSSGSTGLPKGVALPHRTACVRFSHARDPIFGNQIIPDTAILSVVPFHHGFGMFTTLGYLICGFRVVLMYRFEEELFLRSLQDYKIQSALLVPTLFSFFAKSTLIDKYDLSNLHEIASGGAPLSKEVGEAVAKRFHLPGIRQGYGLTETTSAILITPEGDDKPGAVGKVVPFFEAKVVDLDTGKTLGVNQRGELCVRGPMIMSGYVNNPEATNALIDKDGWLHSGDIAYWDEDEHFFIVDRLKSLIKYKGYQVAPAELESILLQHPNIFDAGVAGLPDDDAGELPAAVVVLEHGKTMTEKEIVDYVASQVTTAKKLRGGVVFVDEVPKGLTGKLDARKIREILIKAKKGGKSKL
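Purified P. pyralis luciferase, 10 nM final, with Km-level 10 uM D-luciferin and 10 uM ATP in 50 mM Tris acetate pH 7.5, 10 mM Mg acetate, 0.01% Tween-20, 0.05% BSA; 6-point qHTS titration about 60 µM downward; luminescence read.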
ELG1 genotoxic: induces genotoxicity in HEK293T cells with luciferase-tagged ELG1; 1.3% of 330,000 active; HEK293T ELG1-luciferase reporter, luminescence, 16 h; Potency, µM (titrated, usually from 46 µM), actives largely listed as activators; also: nearly all actives have a fitted effect of over 60% in size
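Screening used a luciferase reporter fused to human ELG1 in HEK293T cells. Luminescence was read on a CCD plate imager after 16 hr exposure and 30 min ONE-Glo incubation.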
Hits are given with their value; . = inactive; ? = inconclusive; / = no result shown; [ ] = dose if it differs, or a comment. Calls follow the shape of the dose curve; as a rule, active = well fitted curve in the direction sought with a large enough effect; inconclusive = small, poorly fitted or top-dose-only effect, or another doubt; inactive = no such curve, though single readings can be large; an effect the other way counts as inactive or inconclusive.

SMILES	NPC1 prom act	SMN2 splice up	Rab9 promoter act	ELG1 repair inh	FLuc modulator	ELG1 genotoxic
Cc1c(C(=O)OCc2nnc(-c3ccccc3)o2)oc2ccccc12	/	/	/	.	/	.
Cc1ccc(OCC(=O)N2CCCCCCC2)cc1C	.	/	?	?	?	.
Fc1cc(Br)ccc1Nc1c2c(nc3nc(-c4cccs4)nn13)CCCC2	/	/	/	/	.	/
CCc1ccc(NC(=O)CSc2nc3ccccc3nc2N2CCCCC2)cc1	.	/	.	?	?	.
COc1cc(/C=N/N=C2/C(=O)Nc3ccccc32)ccc1O	.	.[1.84 µM]	.	?	6.7µM	?
S=c1nc(-c2ccccc2)c(-c2ccccc2)n[nH]1	.	/	.[1.84 µM]	.	.	.
Clc1ccc(-c2csc(=Nc3cccnc3)n2CCCn2ccnc2)cc1Cl	.	.	.	8.2µM	.	.
COc1cccc(NC(=O)c2csc3c2CCCC3)c1	?	14.1µM	?	?	9.53µM	?
CCOc1ccc(NC(=O)/C(C=Nc2ccccc2)=C(\C)O)cc1	.	/	.	.	12µM	.
N#Cc1c(-c2ccccc2Cl)noc1/C=C/Nc1ccc(C(=O)O)cc1	.	/	.	.	24µM	.
Cc1ccc(Oc2ccc(-c3nc(N)nc(N)n3)cc2)cc1	.	.	.	.	?	.
Cn1c(C(=O)NCCCN2CCCCCC2)cc2c(=O)n(C)c3ccccc3c21	.	12.6µM	.	?	.	?
Cc1[nH]n(-c2ccccc2)c(=O)c1N=Nc1ccccc1O	.	/	.	?	8.5µM	.
Cc1ccc2c(c1)C(=O)C(=O)N2Cc1ccc(OC(C)C)cc1	/	.	/	/	.	/
COc1ccccc1CNC(=O)CCCn1c(=O)c2ccccc2n(Cc2ccc(F)cc2)c1=O	/	.	/	/	.	/
O=[N+]([O-])c1ccc(S(=O)(=O)Nc2ccc(-c3ccc(N4CCOCC4)nn3)cc2)cc1	.	/	.	?	27µM	.
CSc1cccc(NC(=O)/C=C/c2cccc(Cl)c2)c1	?	14.1µM	3.16µM	?	8.49µM	.
CCNc1nc(NC(C)C)nc(Oc2ccc(/C=N/O)cc2)n1	.	.	.	.	.	.
CSc1ccc(C(=O)N2CCc3ccc(NC(=O)c4ccccn4)cc3C2)cc1	?	/	?	?	19µM	.
CCCCCC(=O)NC(=S)Nc1ccc(N2CCOCC2)cc1	.	.	.	.	.	.
Cc1cc(/C=C2/NC(=O)N(c3ccccc3)C2=O)c(C)n1C(C)C	3.2µM	10µM	1.6µM	?	4.8µM	?
Cn1cc(/C=N/Nc2ccccc2)c2ccccc21	.	?	?	.	13µM	?
CCn1cc(C(=O)N2CCN(c3cccc(Cl)c3)CC2)c(=O)c2cc(S(=O)(=O)N3CCCCC3)ccc21	/	.	/	/	.	/
Cc1nn(-c2ccccc2)c(-n2cccc2)c1C(=O)NCCCN1CCN(c2ccccc2F)CC1	/	.	/	/	.	/
Cc1cc(C)cc(S(=O)(=O)Nc2cccc(-c3ccc(N4CCOCC4)nn3)c2)c1	/	/	/	/	12µM	/
SMILES	NPC1 prom act	SMN2 splice up	Rab9 promoter act	ELG1 repair inh	FLuc modulator	ELG1 genotoxic
CCOc1ccccc1C(=O)Nc1nnc(SCC(=O)N2CCOCC2)s1	.	.	.	.	.	.
O=C(NCCc1ccccc1)C(=Cc1ccc(C(=O)O)cc1)C(=O)NCCc1ccccc1	.	.	.	.	.	.
O=C(CN1CCCC1)N/N=C/c1ccc(-c2cccc(Cl)c2)o1	.	.	.	.	12µM	.
COc1ccc(N=c2cc(-c3ccc(OC)cc3)oc3ccccc23)cc1	.	.	.	23.1µM	.	.
Cc1occc1C(=O)N/N=C/C=C/c1ccccc1	3.55µM	12.6µM	3.55µM	?	?	?
CCOc1ccc(C(=O)Nc2ccc3c(c2)OCCO3)cc1	0.5µM	/	0.4µM	?	2.1µM	2.3µM
Cc1ccc([N+](=O)[O-])cc1S(=O)(=O)Nc1cccc(-c2ccc(N3CCCC3)nn2)c1	.	/	.	?	19µM	.
CC(C)COc1cccc(-c2cc(C(=O)N/N=C/c3ccncc3)c3ccccc3n2)c1	.	/	.	?	0.95µM	.
C/C(=N\NC(=O)c1ccc(Cl)cc1)c1ccc(Br)s1	.	.	.	?	?	.
N#Cc1cccc(NC(=O)N2CC[C@@]3(CCCNC3)C2)c1	/	.	/	/	/	/
CCCc1c(C(=O)NNc2ccc(C)cc2)cnn1-c1ccccc1	.	/	.	7.3µM	.	.
O=C(CN1C(=O)c2ccccc2S1(=O)=O)c1ccc2c(c1)OCCO2	.	/	.	?	5.4µM	.
O=C(COc1ccc([N+](=O)[O-])cc1)Nc1ccccc1C(=O)NC1CC1	.	/	.	.	.	.
O=C1CCC(C(=O)N2CCSCC2)CN1CCc1ccccc1 (stereo not given)	.	/	.	?	.	.
CCCCOc1ccc(C(=O)Nc2cccc(C)n2)cc1	3.55µM	?	?	?	3.01µM	.
Cc1ccccc1N1CCN(C2CCCN(C(=O)CCC3(C)CC3)C2)CC1 (stereo not given)	.	/	.	.	.	.
COc1ccc(C)c2sc(NC(=O)c3ccc(S(=O)(=O)N4CCOCC4)cc3)nc12	/	/	/	/	.	/
O=C(N/N=C/c1cn(CCOc2ccccc2)c2ccccc12)c1ccncc1	.	.	.	.	?	.
CN(C)c1ccc(C(C#N)c2ccc(Cl)cc2)nn1 (stereo not given)	.	.	.	.	.	.
O=C(Nc1ccc(N2CCN(c3ccc(F)cc3)CC2)c(C(=O)O)c1)c1cccs1	/	/	/	/	.	/
CC(Nc1ccccc1)C(=O)Nc1ccc(F)cc1 (stereo not given)	.	.	.	.	.	.
COc1ccc(OCC(=O)Nc2nonc2NC(=O)COc2ccc(OC)cc2)cc1	.	.	.	.	1.9µM	.
CC(O)CNc1nc2sc3c(c2c(=O)n1Cc1ccco1)CCCCC3 (stereo not given)	?	/	.	?	16.9µM	.
COC(=O)c1ccc2nc(NC(=O)CSCC(=O)OCC(=O)c3ccccc3)sc2c1	.	.	.	?	16.9µM	.
